# Data published in ChEMBL document CHEMBL2218924, “A broad activity screen in support of a chemogenomic map for kinase signalling research and drug discovery” (Biochem J, 2013).
# Key:
# [1] = target: Tyrosine-protein kinase SYK (Homo sapiens) (UniProt P43405); details: at 10 µM
# [2] = target: T1, Mitogen-activated protein kinase kinase kinase 7 (Homo sapiens) (UniProt O43318); details: at 1 µM
# T1 sequence (whole entry): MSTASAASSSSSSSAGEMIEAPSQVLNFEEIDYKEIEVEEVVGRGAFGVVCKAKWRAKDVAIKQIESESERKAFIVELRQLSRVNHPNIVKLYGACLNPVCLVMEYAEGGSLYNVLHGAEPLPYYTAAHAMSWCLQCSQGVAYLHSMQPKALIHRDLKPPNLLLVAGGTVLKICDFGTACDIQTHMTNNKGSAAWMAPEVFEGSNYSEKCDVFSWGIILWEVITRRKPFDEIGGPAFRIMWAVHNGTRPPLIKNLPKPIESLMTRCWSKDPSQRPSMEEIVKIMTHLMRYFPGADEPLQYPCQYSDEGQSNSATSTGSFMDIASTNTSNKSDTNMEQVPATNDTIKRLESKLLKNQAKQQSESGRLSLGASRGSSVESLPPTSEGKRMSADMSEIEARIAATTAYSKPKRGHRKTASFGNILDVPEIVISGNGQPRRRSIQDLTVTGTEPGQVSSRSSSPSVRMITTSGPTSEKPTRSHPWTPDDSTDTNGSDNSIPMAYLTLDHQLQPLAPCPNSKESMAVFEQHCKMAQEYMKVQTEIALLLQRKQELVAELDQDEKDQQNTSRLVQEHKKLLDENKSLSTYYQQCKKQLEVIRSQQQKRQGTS
# [3] = target: T1, Mitogen-activated protein kinase kinase kinase 7 (Homo sapiens); details: at 10 µM
# [4] = target: T2, Serine/threonine-protein kinase TAO1 (Homo sapiens) (UniProt Q7L7X3); details: at 1 µM
# T2 sequence (whole entry): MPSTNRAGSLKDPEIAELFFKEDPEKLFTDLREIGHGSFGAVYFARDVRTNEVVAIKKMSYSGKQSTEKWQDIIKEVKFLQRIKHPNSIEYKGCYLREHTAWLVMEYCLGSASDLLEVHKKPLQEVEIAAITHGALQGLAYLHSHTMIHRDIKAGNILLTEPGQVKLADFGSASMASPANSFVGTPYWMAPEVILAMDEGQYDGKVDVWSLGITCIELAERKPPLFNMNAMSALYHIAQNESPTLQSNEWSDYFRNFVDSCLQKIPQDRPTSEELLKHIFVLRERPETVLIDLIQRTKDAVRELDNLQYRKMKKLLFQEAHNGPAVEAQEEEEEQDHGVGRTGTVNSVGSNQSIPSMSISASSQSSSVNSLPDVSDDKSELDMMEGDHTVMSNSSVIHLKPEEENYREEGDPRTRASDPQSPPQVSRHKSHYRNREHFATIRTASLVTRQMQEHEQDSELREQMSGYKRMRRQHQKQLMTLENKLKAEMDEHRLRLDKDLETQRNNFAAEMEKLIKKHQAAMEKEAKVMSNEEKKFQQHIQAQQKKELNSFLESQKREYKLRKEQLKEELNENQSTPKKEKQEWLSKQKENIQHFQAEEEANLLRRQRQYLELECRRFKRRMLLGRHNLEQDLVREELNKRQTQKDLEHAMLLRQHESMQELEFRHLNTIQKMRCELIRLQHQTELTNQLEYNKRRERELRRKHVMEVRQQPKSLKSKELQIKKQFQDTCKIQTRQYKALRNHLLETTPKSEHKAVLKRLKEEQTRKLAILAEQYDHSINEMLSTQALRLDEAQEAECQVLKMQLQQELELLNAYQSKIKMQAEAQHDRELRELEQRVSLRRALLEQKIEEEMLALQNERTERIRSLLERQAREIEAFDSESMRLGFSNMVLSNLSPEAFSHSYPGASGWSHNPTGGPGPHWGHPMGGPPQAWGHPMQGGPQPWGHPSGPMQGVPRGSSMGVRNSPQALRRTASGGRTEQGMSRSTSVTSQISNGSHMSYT
# [5] = target: T2, Serine/threonine-protein kinase TAO1 (Homo sapiens); details: at 10 µM
# [6] = target: T3, Serine/threonine-protein kinase TAO2 (Homo sapiens) (UniProt Q9UL54); details: at 1 µM
# T3 sequence (whole entry): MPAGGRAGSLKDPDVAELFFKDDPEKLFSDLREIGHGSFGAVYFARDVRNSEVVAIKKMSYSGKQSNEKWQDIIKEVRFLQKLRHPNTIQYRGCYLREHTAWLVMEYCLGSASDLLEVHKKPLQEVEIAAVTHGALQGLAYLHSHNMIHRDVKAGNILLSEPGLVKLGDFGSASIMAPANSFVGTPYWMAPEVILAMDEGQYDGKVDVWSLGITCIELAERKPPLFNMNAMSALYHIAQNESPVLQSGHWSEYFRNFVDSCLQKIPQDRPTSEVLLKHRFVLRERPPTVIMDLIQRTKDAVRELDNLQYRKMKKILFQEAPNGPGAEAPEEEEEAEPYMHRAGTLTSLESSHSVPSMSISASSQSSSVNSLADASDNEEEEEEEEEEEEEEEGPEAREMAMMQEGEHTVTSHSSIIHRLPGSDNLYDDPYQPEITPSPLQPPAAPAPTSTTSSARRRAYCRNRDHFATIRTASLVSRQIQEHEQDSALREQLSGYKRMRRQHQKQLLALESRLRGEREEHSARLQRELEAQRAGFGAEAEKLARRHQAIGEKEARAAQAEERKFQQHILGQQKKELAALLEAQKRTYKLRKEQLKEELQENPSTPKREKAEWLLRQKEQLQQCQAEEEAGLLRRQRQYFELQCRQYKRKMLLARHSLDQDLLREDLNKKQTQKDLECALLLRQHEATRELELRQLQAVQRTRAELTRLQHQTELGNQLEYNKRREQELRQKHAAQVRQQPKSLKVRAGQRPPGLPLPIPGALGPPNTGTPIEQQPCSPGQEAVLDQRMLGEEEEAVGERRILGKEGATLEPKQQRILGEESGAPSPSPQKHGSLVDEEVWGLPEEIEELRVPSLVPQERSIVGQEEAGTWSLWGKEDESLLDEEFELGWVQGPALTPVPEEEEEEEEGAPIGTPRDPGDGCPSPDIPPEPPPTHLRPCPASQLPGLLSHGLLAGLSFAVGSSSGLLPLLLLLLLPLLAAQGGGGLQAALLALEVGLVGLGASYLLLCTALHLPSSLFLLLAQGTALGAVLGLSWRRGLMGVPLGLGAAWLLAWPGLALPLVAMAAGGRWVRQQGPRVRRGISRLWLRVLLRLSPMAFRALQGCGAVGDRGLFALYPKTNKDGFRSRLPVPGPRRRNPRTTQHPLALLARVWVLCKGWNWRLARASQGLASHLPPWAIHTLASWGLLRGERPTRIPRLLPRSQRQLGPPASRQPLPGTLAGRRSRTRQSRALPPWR
# [7] = target: T3, Serine/threonine-protein kinase TAO2 (Homo sapiens); details: at 10 µM
# [8] = target: T4, Serine/threonine-protein kinase TAO3 (Homo sapiens) (UniProt Q9H2K8); details: at 1 µM
# T4 sequence (whole entry): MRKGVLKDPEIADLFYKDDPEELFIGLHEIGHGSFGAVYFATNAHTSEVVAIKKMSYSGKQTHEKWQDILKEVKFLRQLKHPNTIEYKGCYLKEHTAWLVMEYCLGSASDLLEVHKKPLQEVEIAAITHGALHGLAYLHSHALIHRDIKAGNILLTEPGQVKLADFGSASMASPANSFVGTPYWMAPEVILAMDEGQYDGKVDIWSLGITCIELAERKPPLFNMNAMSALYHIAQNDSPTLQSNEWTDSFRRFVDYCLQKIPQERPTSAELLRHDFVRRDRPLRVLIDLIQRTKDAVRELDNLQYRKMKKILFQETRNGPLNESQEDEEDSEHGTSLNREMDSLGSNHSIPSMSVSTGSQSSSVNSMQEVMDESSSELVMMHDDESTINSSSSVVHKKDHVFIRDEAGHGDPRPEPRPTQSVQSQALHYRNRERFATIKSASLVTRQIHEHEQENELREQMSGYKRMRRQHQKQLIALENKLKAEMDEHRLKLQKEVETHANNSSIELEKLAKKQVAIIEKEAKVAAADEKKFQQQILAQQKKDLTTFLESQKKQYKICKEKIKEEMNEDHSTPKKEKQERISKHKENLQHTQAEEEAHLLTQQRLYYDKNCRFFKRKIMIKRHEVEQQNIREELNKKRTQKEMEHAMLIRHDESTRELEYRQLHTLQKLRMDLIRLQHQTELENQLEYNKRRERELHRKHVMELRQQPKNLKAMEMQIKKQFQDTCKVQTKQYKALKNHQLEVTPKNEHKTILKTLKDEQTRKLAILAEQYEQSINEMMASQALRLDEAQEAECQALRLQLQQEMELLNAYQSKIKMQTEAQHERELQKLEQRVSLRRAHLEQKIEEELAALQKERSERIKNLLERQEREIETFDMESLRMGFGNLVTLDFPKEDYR
# [9] = target: T4, Serine/threonine-protein kinase TAO3 (Homo sapiens); details: at 10 µM
# [10] = target: T5, Serine/threonine-protein kinase TBK1 (Homo sapiens) (UniProt Q9UHD2); details: at 1 µM
# T5 sequence (whole entry): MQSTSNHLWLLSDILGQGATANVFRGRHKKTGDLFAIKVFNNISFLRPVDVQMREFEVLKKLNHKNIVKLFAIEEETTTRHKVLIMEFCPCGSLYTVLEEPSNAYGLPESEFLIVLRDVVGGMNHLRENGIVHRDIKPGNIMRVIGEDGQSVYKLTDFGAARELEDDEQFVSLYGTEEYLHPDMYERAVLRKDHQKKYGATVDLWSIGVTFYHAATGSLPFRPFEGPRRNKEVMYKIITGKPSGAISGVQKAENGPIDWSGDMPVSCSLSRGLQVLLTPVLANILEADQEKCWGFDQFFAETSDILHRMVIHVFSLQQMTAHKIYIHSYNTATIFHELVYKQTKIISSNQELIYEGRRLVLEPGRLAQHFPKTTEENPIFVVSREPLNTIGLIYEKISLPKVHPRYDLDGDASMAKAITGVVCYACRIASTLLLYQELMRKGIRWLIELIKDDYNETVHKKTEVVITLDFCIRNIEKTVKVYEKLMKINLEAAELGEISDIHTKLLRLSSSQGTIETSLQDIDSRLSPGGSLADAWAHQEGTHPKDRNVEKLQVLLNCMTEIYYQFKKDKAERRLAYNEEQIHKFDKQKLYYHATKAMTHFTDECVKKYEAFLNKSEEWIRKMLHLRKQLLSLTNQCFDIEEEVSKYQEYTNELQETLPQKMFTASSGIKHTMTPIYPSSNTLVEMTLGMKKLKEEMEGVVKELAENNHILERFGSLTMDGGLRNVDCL
smiles,measurement,setting,value
CCN(CC)CCCCN1c2ccccc2Oc2ccc(Cl)cc21,residual activity,[1],93%
same,residual activity,[2],97%
same,residual activity,[3],90%
same,residual activity,[4],117%
same,residual activity,[5],100%
same,residual activity,[6],100%
same,residual activity,[7],92%
same,residual activity,[8],101%
same,residual activity,[9],96%
same,residual activity,[10],91%
